Measured values from PubChem BioAssay (NCI).
Compounds without any hit were thinned out: in the full panel of roughly 79,000, 15% have a hit. A number with no mark means an inactive call. Active and inactive are the calls of the source. No stated cut-off is given here; in the data, active means growth inhibition above about 70%; inactive means the rest.

How the values were obtained:
[1] = NCI Yeast Anticancer Drug Screen. Data for the rad50 strain (AID 155);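 further: 0% = growth of vehicle-only cultures of the same strain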; settings: S. cerevisiae rad50 strain growth inhibition, hits give high values
Summary of the method: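 A DNA repair-deficient yeast mutant serves as the test organism; compound-induced growth inhibition is calculated against vehicle-treated cells.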

[2] = NCI Yeast Anticancer Drug Screen. Data for the mec2-1 strain (AID 157); settings: S. cerevisiae mec2-1 strain, hits give high values
Summary of the method: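 Each compound was tested on mec2-1 yeast, a strain altered in DNA damage repair or cell cycle control. Growth inhibition is reported relative to vehicle.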

[3] = NCI Yeast Anticancer Drug Screen. Data for the sgs1 mgt1 strain (AID 161);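 further: 0% = growth of cultures given vehicle only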; settings: S. cerevisiae sgs1 mgt1 strain, hits give high values
Summary of the method: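 Genetically altered yeast, compound exposure, growth inhibition relative to vehicle.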

[4] = NCI Yeast Anticancer Drug Screen. Data for the cln2 rad14 strain (AID 165);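 further: 0% = growth equal to vehicle treated cultures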; settings: S. cerevisiae cln2 rad14 strain, hits give high values
Summary of the method: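 Test compounds were added to cln2 rad14 yeast cultures; inhibition of growth was then determined by comparison with vehicle treatment.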

[5] = NCI Yeast Anticancer Drug Screen. Data for the bub3 strain (AID 167); settings: S. cerevisiae bub3 mutant strain, hits give high values
Summary of the method: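 Inhibition values come from growth of compound-treated mutant yeast normalised to vehicle-treated controls.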

[6] = NCI Yeast Anticancer Drug Screen. Data for the mlh1 rad18 strain (AID 175); settings: S. cerevisiae mlh1 rad18 strain growth inhibition, hits give high values
Summary of the method: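 Inhibition values reflect reduced growth of mutant yeast versus vehicle-treated controls following compound exposure; the mutations affect DNA damage repair.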

[7] = at 5.0 µM (retest, dose inferred, filed as 0.5)
[8] = at 50.0 µM (retest, dose inferred, filed as 5.0)

SMILES	growth inhibition [1, 7] [%]	growth inhibition [1, 8]	growth inhibition ([1]; at 50.0 µM)	growth inhibition [2, 7] [%]	growth inhibition [2, 8]	growth inhibition ([2]; at 50.0 µM)	growth inhibition [3, 7] [%]	growth inhibition [3, 8]	growth inhibition ([3]; at 50.0 µM)	growth inhibition [4, 7] [%]	growth inhibition [4, 8]	growth inhibition ([4]; at 50.0 µM)	growth inhibition [5, 7] [%]	growth inhibition [5, 8]	growth inhibition ([5]; at 50.0 µM)	growth inhibition [6, 7] [%]	growth inhibition [6, 8]	growth inhibition ([6]; at 50.0 µM)
C=CCOC(=O)OCCCO	0	-3%	91.7% (active)	-1	-1%	99.2% (active)	2	-1%	97.2% (active)	-5	2%	95.8% (active)	-1	-3%	98.8% (active)	-1	-1%	95.5% (active)
CCS(=O)(=O)C(C(O)C(O)C(O)C(O)CO)S(=O)(=O)CC (stereo not given)	-3	-6%	16.2%	-2	-6%	8.95%	-2	-2%	7.25%	0	-10%	43.5%	0	4%	-2%	-4	-10%	-7.05%
C\C=C/C=C/C=C/C(=O)O	5	13%	66.5%	2	-4%	60.1%	2	7%	42.3%	-2	3%	40.6%	4	0%	95% (active)	1	8%	45%
COc1cccc2c1OC(c1cccc3ccccc13)C([N+](=O)[O-])=C2 (stereo not given)	49	75% (active)	62.3%	32	67%	62.1%	39	70% (active)	61.4%	22	62%	47%	47	74% (active)	54.8%	49	81% (active)	58.8%
N#CC1(C#N)C(C#N)(C#N)C12CCCCCC2	38	97% (active)	98.9% (active)	32	98% (active)	99.3% (active)	39	99% (active)	99.5% (active)	13	95% (active)	98.7% (active)	39	83% (active)	99% (active)	52	98% (active)	99.2% (active)
COc1ccc(-c2cn(-c3ccccc3)c3ncnc(N)c23)cc1	5	18%	24.1%	5	23%	11.8%	10	52%	79.5% (active)	1	0%	33.8%	2	9%	-15.4%	-2	14%	17.6%
CC(C)(C)N=C=NC(c1ccccc1)(c1ccccc1)c1ccccc1	-3	-21%	-1.9%	-9	-7%	-6.1%	-6	-24%	2.45%	-1	-18%	42.5%	-6	-22%	4.5%	11	1%	-3.25%
CCCCN(CCCC)CC(=O)c1ccc2cc(Cl)c3ccccc3c2c1	20	91% (active)	95.3% (active)	23	93% (active)	95.5% (active)	56	90% (active)	95.8% (active)	7	90% (active)	92.7% (active)	18	91% (active)	95.3% (active)	31	84% (active)	94.7% (active)
CCOC(=O)C1C(c2cccc(OC)c2O)c2cc3c(cc2OC1(C)N1CCCC1)OCO3 (stereo not given)	-3	21%	31.2%	1	15%	16.4%	-2	39%	34.5%	-5	-4%	2.55%	1	25%	24.9%	-4	27%	50.5%
CCCCN(Cc1ccccc1)CC(O)c1cc2c(c3ccccc13)CCCC2 (stereo not given)	-2	85% (active)	95.9% (active)	9	89% (active)	80% (active)	0	95% (active)	93.2% (active)	-7	59%	92.2% (active)	-7	84% (active)	76.1% (active)	18	92% (active)	92.8% (active)
